Assay outcomes deposited in PubChem BioAssay by National Center for Advancing Translational Sciences (NCATS).
Glioma ERSR ind = induces the endoplasmic reticulum stress response in human glioma cells; Potency, µM, for the others: at the top dose activation, actives largely listed as activators; U87-MG GRP78 promoter luciferase reporter, 16 h; 420,000 tested, 0.02% active; further: series mostly up to about 76 µM; % of control where 0% means no effect; nearly all actives have a fitted effect of over 35% in size
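ERSR induction read as luciferase luminescence (Bright-Glo, 10 min at room temperature) in stably transfected human U87-MG glioma cells exposed to compounds for 16 h, using GRP78 as sensor.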
VDR inhibitor = blocks the human vitamin D receptor | P11473 | VDR-SRC2-3 peptide fluorescence polarization, 2 h | Potency, µM, for the others: max response, negative = inhibition, usual class: inhibitors | 400,000 tested, 0.93% active; further: on the % scale 0 is the no-effect control and ±100 the full control effect
Target sequence (P11473 whole entry, looked up): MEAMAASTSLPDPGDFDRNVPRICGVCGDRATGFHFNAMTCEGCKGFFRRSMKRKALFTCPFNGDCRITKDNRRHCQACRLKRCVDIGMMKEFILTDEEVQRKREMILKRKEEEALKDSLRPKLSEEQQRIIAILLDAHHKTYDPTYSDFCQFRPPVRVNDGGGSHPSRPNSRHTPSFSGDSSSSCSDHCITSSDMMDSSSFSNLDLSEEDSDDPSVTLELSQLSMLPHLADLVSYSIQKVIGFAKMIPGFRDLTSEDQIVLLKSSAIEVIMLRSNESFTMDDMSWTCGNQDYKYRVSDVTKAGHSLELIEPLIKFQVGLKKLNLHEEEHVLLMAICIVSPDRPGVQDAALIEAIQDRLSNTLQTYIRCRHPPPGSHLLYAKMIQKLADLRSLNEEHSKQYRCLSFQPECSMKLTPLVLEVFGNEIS
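Inhibition of the VDR/SRC2-3 peptide interaction is quantified by fluorescence polarization. Compounds (23 nl, pintool) incubate with the reagents for 2 hours at ambient room temperature.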
G9a inh = blocks human histone lysine methyltransferase G9a | Potency, µM (titrated, usually from 102 µM), inactives show at the highest dose activity, negative = inhibition, most hits filed as inhibitors | 350,000 tested, 8.8% active | G9a H3K9 monomethylation, AlphaScreen, 2 h | AID 504332 | Q96KQ7; further: on the % scale 0 is the no-effect control and ±100 the full control effect; nearly all actives have a fitted effect of over 75% in size
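Methyltransferase reactions run at room temperature for 2 h (20 nM enzyme, 500 nM biotin-H3K9 peptide, 20 uM SAM) after a 15 min compound preincubation; product detected by AlphaScreen beads and anti-H3K9me1 antibody.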
Sfp inh = blocks B. subtilis Sfp PPTase activity | AID 1490 | Potency, µM, without a hit: largest response in the series, negative = inhibition, actives largely listed as inhibitors | Biochemical Sfp PPTase activity, qHTS | 310,000 tested, 3.5% active;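 further: the enzyme is Sfp with the accession as filed and its product quenches rhodamine fluorescence; 0% = enzyme reaction without inhibitor and -100% = no enzyme wells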
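Step 1, compound plus 15 nM Sfp-PPTase, 15 min, room temperature. Step 2, add rhodamine-CoA (5 uM) and BHQ-2-YbbR (12.5 uM). Step 3, read 525/598 nm fluorescence at 0 and 30 min.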
12-LOX inh = blocks human arachidonate 12S-lipoxygenase | AID 1671190 | purified 12hLO, xylenol orange hydroperoxide absorbance | Potency, µM (highest dose often 108 µM), inactives show at the highest dose activity change, negative = inhibition, usual class: inhibitors | 580,000 tested, 1.1% active; further: on the % scale 0 is the no-effect control and ±100 the full control effect
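Purified human 12hLO (150 nM final) in 25 mM Hepes, 0.01% Triton X-100, pH 7.0 was preincubated 15 min at room temperature with compound. Then 40 uM arachidonic acid was added, 30 min. Hydroperoxide was read by Fe-XO absorbance ratio 573/405 nm.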
Active calls of the source: *; [ ] = dose if it differs, or a comment. Only a selection was taken, and hits are over-represented in it overall. The call rests on the fitted dose curve; in most records, active means well fitted curve in the direction sought with a large enough effect; inconclusive means small, poorly fitted or top-dose-only effect, or another doubt; inactive means no such curve, though single readings can be large; an effect the other way counts as inactive or inconclusive. Potency means the concentration at half of the fitted maximal effect.

Screening CC1CCCCN1S(=O)(=O)NC1CCN(c2ncccn2)CC1 (stereo not drawn) returned 12-LOX inh -15%.
COc1ccc(N2C(=O)C3C(C2=O)C(C(=O)c2ccc(Cl)cc2)N2CCCC32)cc1 (stereo not drawn) was read as Glioma ERSR ind -10%, VDR inhibitor -7%, G9a inh inconclusive, Sfp inh 28µM* and 12-LOX inh inconclusive.
NCCNCCNCCN was read as Glioma ERSR ind -1%, VDR inhibitor 10%, G9a inh 3%, Sfp inh 17% and 12-LOX inh 26%.
`CC1(C)CC(=O)C(C(C2=C(O)CC(C)(C)CC2=O)c2cc(Cl)cc(Cl)c2O)C(=O)C1` (stereo not drawn) gave 12-LOX inh -65%.
Screening Cc1cc(C)c(NC(=S)NC(=O)c2ccc(-c3ccccc3)cc2)c(C)c1 returned Glioma ERSR ind -5%, VDR inhibitor -13%, G9a inh inconclusive, Sfp inh 13% and 12-LOX inh 22µM*.
For COCC(C)N=C1NN=C(c2ccc(NC(C)=O)cc2)CS1 (stereo not drawn) the results were Glioma ERSR ind 0%, VDR inhibitor 0%, G9a inh 11µM*, Sfp inh 40µM* and 12-LOX inh 5%.
`Cc1cc(C)c(C)c(OCCCOc2cccc3cccnc23)c1` gave Glioma ERSR ind 0%, VDR inhibitor -5%, G9a inh -25%[59 µM], Sfp inh 71µM* and 12-LOX inh -22%.
For COc1ccc(Br)cc1/C=C/C(=O)NC(=S)Nc1ccc(Cl)c(C(=O)O)c1 the results were Glioma ERSR ind 2%, VDR inhibitor inconclusive, G9a inh 32µM*, Sfp inh -23% and 12-LOX inh inconclusive.
Screening Cc1cc(C)c(NC(=O)COC(=O)CSc2ccc(Br)cc2C)c(C)c1 returned Glioma ERSR ind -6%, VDR inhibitor -1%, G9a inh 3%[59 µM], Sfp inh -5% and 12-LOX inh 9%.
For CCc1nnc(NS(=O)(=O)c2ccc(NS(=O)(=O)c3ccc(NC(C)=O)cc3)cc2)s1 the results were G9a inh -4% and Sfp inh 8%.
`Cc1cc(C)c(NC(=O)C2CCN(C(=O)N3CC(C)Oc4ccc(Cl)cc43)CC2)c(C)c1` (stereo not drawn) gave Glioma ERSR ind -3%, VDR inhibitor -3%, G9a inh 11µM* and 12-LOX inh 2%.
For COc1ccc(CN2CCN(C(=O)c3cccc(OC)c3OC)CC2)cc1OC the results were Glioma ERSR ind 3%, VDR inhibitor 10%, G9a inh 7.9µM*, Sfp inh -25% and 12-LOX inh -23%.
For CCn1c2c(c(=O)[nH]c1=O)C(c1cccc(F)c1)C1=C(COC1=O)N2 (stereo not drawn) the results were 12-LOX inh -17%.
CNc1snc(C)c1C(=O)N(C)CCOc1ccc(F)cc1 was read as 12-LOX inh 0%.
Screening Cc1ccc(NC(=O)CCn2c(=O)oc3cc(S(=O)(=O)N4CCCC4)ccc32)cc1C(F)(F)F returned 12-LOX inh -28%.
Cc1onc(-c2c(F)cccc2Cl)c1C(=O)NC(=S)Nc1c(C)n(C)n(-c2ccccc2)c1=O was read as Glioma ERSR ind -4%, VDR inhibitor 9%, G9a inh 32µM*, Sfp inh 18% and 12-LOX inh 2%.
Screening CCOC(=O)c1ccc(NS(=O)(=O)c2cc3c(cc2C)NC(=O)CO3)cc1 returned Glioma ERSR ind -6%, VDR inhibitor -11%, G9a inh 50µM*, Sfp inh 1% and 12-LOX inh inconclusive.
Screening O=C(COc1cccc2ccccc12)N/N=C/c1ccco1 returned Glioma ERSR ind 3%, VDR inhibitor 1%, Sfp inh -10% and 12-LOX inh 2%.
Screening Cc1cccc(NC(=O)CSCC(=O)Nc2cccc(S(=O)(=O)N3CCCCCC3)c2)c1 returned Glioma ERSR ind -4%, VDR inhibitor -14%, G9a inh 35µM* and 12-LOX inh inconclusive.
NC(=O)CSc1nnc(-c2cc3ccccc3o2)n1Cc1ccccc1 was read as Glioma ERSR ind -6%, VDR inhibitor 3%, G9a inh inconclusive, Sfp inh 18% and 12-LOX inh 0%.
Screening Cc1cccc(NC(=O)c2ccccc2Br)n1 returned Glioma ERSR ind 3%, VDR inhibitor -12%, G9a inh 22µM*, Sfp inh -8% and 12-LOX inh inconclusive.
`COCCCn1c(=N)c(C(N)=S)cc2c(=O)n3cccc(C)c3nc21` gave Glioma ERSR ind 0%, VDR inhibitor inconclusive and 12-LOX inh inconclusive.
O=C(OCc1ccc(-c2ccccc2)cc1)c1cnccn1 was read as 12-LOX inh -22%.
For Cc1csc2nc(CSc3nc4ccccc4o3)cn12 the results were Glioma ERSR ind -4%, VDR inhibitor -7%, G9a inh inconclusive, Sfp inh 56µM* and 12-LOX inh -23%.
`O=C1[C@@H]2[C@H]3[C@H](O)[C@H](O)C/C(=N/OC[C@@H](O)COCc4ccco4)[C@H]3CC[C@H]2C(=O)N1c1ccc(F)cc1F` gave Glioma ERSR ind -2% and Sfp inh 13%.
For CNc1oc(-c2ccc(C)cc2)nc1P(=O)(c1ccccc1)c1ccccc1 the results were Glioma ERSR ind 4%, VDR inhibitor 10%, G9a inh 1%[12.7 µM], Sfp inh 56µM* and 12-LOX inh inconclusive.
`O=C(Cc1cccc(F)c1)N1CCC2(CC1)NC(=O)N(Cc1ccccc1Cl)C2=O` gave 12-LOX inh -5%.
Screening CN(C)CCN1CCN(C2CN(Cc3cn(Cc4cccc(Cl)c4)nn3)S(=O)(=O)C2)CC1 (stereo not drawn) returned 12-LOX inh 7.9µM*.
For CC1CCCC(C)N1C(=O)Cn1cc(/C=C2/C(=O)Nc3ccccc32)c2ccccc21 (stereo not drawn) the results were Glioma ERSR ind -1%, VDR inhibitor 2%, G9a inh 10µM* and Sfp inh 6%.
`COc1ccc2c(c1)S/C(=C\C(=O)c1ccncc1)N2C` gave Glioma ERSR ind -3%, VDR inhibitor 8%, G9a inh inconclusive, Sfp inh 8.9µM* and 12-LOX inh 45µM*.
For CCOC(=O)C1=C(C)N(c2ccccc2)C(=O)/C1=C\c1ccc(O)c(OC)c1 the results were Glioma ERSR ind -18%, VDR inhibitor inconclusive, G9a inh 3.2µM*, Sfp inh 6.3µM* and 12-LOX inh inconclusive.
Screening Cc1nc(C)c(-c2csc(Nc3ccc(S(N)(=O)=O)cc3)n2)s1 returned Glioma ERSR ind -6%, VDR inhibitor 4%, G9a inh inconclusive, Sfp inh -10% and 12-LOX inh -1%.
For Cc1ccc(NC(=O)COC(=O)/C=C/c2cccs2)cc1 the results were Glioma ERSR ind 1%, VDR inhibitor -12%, G9a inh 4%[59 µM], Sfp inh 2% and 12-LOX inh -21%.
